From PubChem BioAssay AID651965 (National Center for Advancing Translational Sciences (NCATS), 2013)
The whole screen tested about 340,000 compounds, of which about 6,400 (1.9%) were called active. Where a call stands in place of a potency, no number is given. Another 4% or so got no clear call; they are omitted. The call rests on the fitted dose curve; in most records, active means well fitted falling curve with a large enough effect; inconclusive means small, poorly fitted or top-dose-only effect; inactive means no such curve, though single readings can be large or run the other way. The full list was thinned out, with actives kept by preference.

Target: ATP-dependent Clp protease proteolytic subunit (Bacillus subtilis (strain 168)) (UniProt P80244)
Experiment: qHTS Assay for Activators of ClpP; further: the source files actives as falling curves though it sought activators and does not explain the sign; nearly all actives have a fitted effect of over 65% in size
Details: purified B. subtilis ClpP, FRET peptide cleavage, 20 min; series mostly up to 57.5 µM
How it was run: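 ClpP 10 microg/mL final, pH 8 Tris/KCl buffer with BSA, glycerol, Tween-20; compound pinned in; FRET-FV substrate; RT 20 min; Ex320/Em430; ΔFRET vs ADEP 5.8 microM, DMSO, no enzyme.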
Potency means the concentration at half of the fitted maximal effect.

Compound	Potency
COc1ccc2c(c1)C(C)=CC(C)(C)N2C(=O)Nc1ccccc1	28.2 µM (active)
O=C(O)c1cc(S(=O)(=O)N(Cc2ccccc2)c2cccc(C(F)(F)F)c2)ccc1Cl	inactive
COc1ccc(NC(=O)c2ccco2)cc1NC(=O)COc1ccc(C)c(C)c1	inactive
O=C(COc1coc(CN2CCN(c3ccccc3)CC2)cc1=O)Nc1ccccc1F	inactive
CCCCOCCCNC(=O)C[C@@H]1C[C@@]2(C(=O)OCC)CCCC=C2N(CCC2=CCCCC2)C1=O	inactive
CC(CCc1ccccc1)NC(=O)c1cnc(Cl)c(Cl)c1 (stereo unspecified)	inactive
CCOC(=O)c1c(NC(=O)c2ccc(S(=O)(=O)N(CC)CC)cc2)sc2c1CCCCC2	inactive
O=C(Nc1ccc(-c2nnc(-c3ccccc3)o2)cc1)C1CCCO1 (stereo unspecified)	12.6 µM (active)
COc1ccc(Cl)cc1NC(=O)NCC1CCN(Cc2ccccc2F)CC1	inactive
O=C(Nc1ccccc1-c1nnn(CC(=O)N2CCCc3ccccc32)n1)c1cccc(Cl)c1	20 µM (active)
CC(C)OC(=O)CC(=O)CC(O)c1cccc([N+](=O)[O-])c1 (stereo unspecified)	inactive
c1ccc(-c2cc(-c3ccccc3)[nH]n2)cc1	inactive
N#Cc1ccccc1-n1c(N)c(C(=O)N2CCCC2)sc1=S	inactive
Cc1ccc2[nH]c3c(=O)n(Cc4ccccn4)cnc3c2c1	31.6 µM (active)
COc1cc(NC(=O)c2cccs2)ccc1NC(=O)c1ccccc1Cl	14.1 µM (active)
O=C(Nc1ccccc1)N1CCN(C2c3ccccc3-c3ccccc32)CC1	31.6 µM (active)
O=S(=O)(NCCc1ccc(Cl)cc1)c1cccs1	inactive
COc1cccc(NC(=O)CN2CCN(c3nc(-c4cccc(OC)c4)cs3)CC2)c1	17.8 µM (active)
Cc1ccc(NC(=O)c2ccco2)cc1	inactive
O=C(Cn1c(=O)nc(-c2ccccc2)c2cc(Cl)ccc21)NCc1ccc(Cl)cc1	inactive
CCOc1ccc2[nH]c(=O)c(CN(CCCO)C(C)=O)cc2c1	28.2 µM (active)
COC(=O)c1ccc2nc(-c3cccc(Br)c3)c(Cc3ccccc3C(F)(F)F)n2c1	inactive

Compound	Potency
CCC1OC(C2CC2)CC2=C1C(=O)OC(C)(C)O2 (stereo unspecified)	inactive
O=C(COC(=O)C1(c2ccc(F)cc2)CCCC1)N1CCNC1=O	inactive
O=C(Cn1c(-c2cccs2)cc2ccccc21)NCCc1ccc(Cl)cc1	20 µM (active)
Cc1ccc(C2=NN(C(=O)COc3ncnc4ccccc34)C(c3ccco3)C2)cc1 (stereo unspecified)	inactive
S=c1[nH]c(=S)c2n[nH]nc2[nH]1	inactive
COc1ccc(C(C(=O)Nc2c(C)cccc2C)N2CCN(c3ccc(C)cc3)CC2)cc1 (stereo unspecified)	inactive
CC1(C)OC(=O)C2=C(C[C@@H](C3CC3)O[C@H]2CCc2cccc(Cl)c2)O1	inactive
NC(=S)NN=Cc1ccc(OC(=O)COc2cc(Cl)c(Cl)cc2Cl)cn1	inactive
Cc1ccc2[nH]c(=O)c(CN(CCCN(C)C)C(=O)Nc3cccc(Cl)c3)cc2c1	inactive
O=C(Nc1cc(-c2nc3ncccc3o2)ccc1Cl)c1ccco1	inactive
COc1ccc(C(=O)Nc2c(Cl)cc(Cl)cc2C(=O)N2CCC(C)CC2)cc1	15.8 µM (active)
C=C1C(=O)OC2C1CCC(C)=CCCC1(C)OC21 (stereo unspecified)	inactive
Cc1cc(C(=O)OCC(=O)N2C(C)CCCC2C)c2ccccc2n1 (stereo unspecified)	inactive
CC1(C(=O)Nc2ccc3c(c2)OCCO3)CSCC(=O)N1CCOc1ccccc1 (stereo unspecified)	inactive
Cc1ccc(-c2cnc(C(O)c3cc(Cl)cc(Cl)c3)[nH]2)cc1 (stereo unspecified)	inactive
Cc1occc1C(=O)Nc1cccc(S(=O)(=O)N2CCOCC2)c1	inactive
COc1cccc(C2C(C(=O)Nc3ccc(C)cc3C)=C(C)Nc3c(C(=O)Nc4ccccc4)cnn32)c1 (stereo unspecified)	inactive
O=C1c2ccccc2C(=O)N1c1cccc2ccccc12	7.94 µM (active)
CC1(C(=O)Nc2cccnc2)Cc2c(-c3ccccc3)ccnc2O1 (stereo unspecified)	inactive
CCOC(=O)C1=C(CCc2ccccc2)NC(=O)NC1c1ccc2ccccc2c1 (stereo unspecified)	inactive
O=c1[nH]c2ccccc2n1C1CCN(CCOc2ccccc2)CC1	inactive
COc1ccc(S(=O)(=O)N2CCOCC2)cc1NC(=O)CC1CC2CCC1C2 (stereo unspecified)	inactive

Compound	Potency
COC(=O)Cc1ccc(NC(=S)NCc2ccccc2)cc1	inactive
COc1cc(F)ccc1-c1cc(C(=O)NCC2CCCCC2)[nH]n1	inactive
Nc1ncnc2nnsc12	inactive
CNC(=O)/C(=C\C=C\c1ccccc1)NC(=O)c1ccc([N+](=O)[O-])cc1	inactive
Cc1ccc(Cn2c(C)c(C(=O)NCc3ccccc3C(F)(F)F)sc2=O)cc1	inactive
COc1ccc(CCNC(=O)CSc2nc(-c3ccc(OC)c(OC)c3)ccc2C#N)cc1	17.8 µM (active)
COc1ccc(CC(=O)Nc2ccc(C(=O)NC(C)(C)C)cc2)cc1	inactive
Cc1ccccc1NC(=O)c1ccc(COc2ccc3c(C)cc(=O)oc3c2)cc1	inactive
COc1cccc(C(NC(C)=O)c2nc(-c3ccccc3OC)cs2)c1 (stereo unspecified)	inactive
CCOC(=O)C1=CC[C@@H](c2ccccc2)N(S(=O)(=O)c2ccc(C)cc2)[C@H]1c1cccc(OC)c1	inactive
COc1nc(NCc2ccc(Cl)cc2)nc(OC)n1	inactive
CN(C)c1ccc(/C=C2\C=Cc3ccccc32)cc1Br	inactive
CCCCOCCCNC(=O)C[C@@H]1C[C@@]2(C(=O)OC)CCCCC=C2N(CCC2=CCCCC2)C1=O	inactive
COC(=O)[C@@]12C[C@@H](CC(=O)NCCCCc3ccccc3)C(=O)N(CCc3ccc(OC)c(OC)c3)C1=CCC(C)(C)C2	inactive
CC(C)Nc1nc(NCCOc2ccccc2Cl)c2sccc2n1	inactive
CCCc1ccc(C(O)c2ncc(-c3cccc(OC)c3)[nH]2)cc1 (stereo unspecified)	inactive
Cc1ccc(-c2nc(=N)sn2Cc2ccccc2)cc1	inactive
COc1cccc(NC(=O)CN2CCN(CC(=O)Nc3ccccc3Cl)CC2)c1	inactive
CN(CCC#N)c1ccc(C=O)cc1	inactive
O=C(NCCCO)/C(=C\C=C\c1ccccc1)NC(=O)c1ccccc1Cl	28.2 µM (active)
COc1cc2[nH]c(C)c(CCN3CCN(c4ccccc4)CC3)c2cc1OC	inactive
Cn1c(=O)n(Cc2ccco2)c(=N)c2c3c(sc21)CCCC3	inactive
